From PubChem BioAssay (EPA / NIEHS) come the findings set out here.

The nature of test [1]: Tanguay_ZF_120hpf_JAW_legacy: (Legacy) Oregon State University Tanguay Lab 120 Hour Post-fertilization zebrafish Assay for Jaw Malformation (AID 2283638).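 As to AC50: active means more embryos with jaw malformation than DMSO controls.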 Put shortly:
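Binary jaw-malformation call at 120 hpf by brightfield microscopy. Embryos (Tropical 5D strain, chorion removed at 4 hpf) were dosed statically at 6 hpf, one per well, at 28C with 0.64% DMSO. Embryos that died were not scored.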

Test [2] can be described thus: Tanguay_ZF_120hpf_PE_legacy: (Legacy) Oregon State University Tanguay Lab 120 Hour Post-fertilization zebrafish Assay for Pericardial Edema (AID 2283640). Put shortly: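 Scoring was binary, by brightfield microscopy at 120 hpf, and skipped where mortality occurred. Wild-type embryos were kept under sealed, foil-covered static exposure at 28C in 0.64% (vol/vol) DMSO.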

Test [3] is described as follows: Tanguay_ZF_120hpf_BRAI_legacy: (Legacy) Oregon State University Tanguay Lab 120 Hour Post-fertilization zebrafish Assay for Brain Malformation (AID 2283641). Put shortly: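 Binary brightfield scoring of brain malformation at 120 hpf in Tropical 5D larvae held under static exposure at 28C (0.64% v/v DMSO), non-mortality endpoints skipped if dead. Positive control: 5uM trimethyltin chloride; fit versus DMSO.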

Test [4] in a line: Tanguay_ZF_120hpf_PFIN_legacy: (Legacy) Oregon State University Tanguay Lab 120 Hour Post-fertilization zebrafish Assay for Pectoral Fin Malformation (AID 2283648).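 Also: each larva judged yes or no for fin defect by brightfield with dead larvae skipped.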 Put shortly: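 Dechorionated Tropical 5D wild-type zebrafish embryos, one per well, statically exposed from 6 to 120 hpf at 28C with 0.64% DMSO final. Pectoral fin malformation scored present/absent by brightfield at 120 hpf; not scored in dead embryos.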

The nature of test [5]: Tanguay_ZF_120hpf_CFIN_legacy: (Legacy) Oregon State University Tanguay Lab 120 Hour Post-fertilization zebrafish Assay for Caudal Fin Malformation (AID 2283649). In outline: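 Binary brightfield scoring of caudal fin defects at 120 hpf after static, light-shielded exposure at 28C from 6 hpf. Tropical 5D embryos, chorion removed with pronase at 4 hpf, final DMSO 0.64%.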
Test [6] can be described thus: Tanguay_ZF_120hpf_PIG_legacy: (Legacy) Oregon State University Tanguay Lab 120 Hour Post-fertilization zebrafish Assay for Pigmentation Malformation (AID 2283650). Put shortly: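 Dechorionated Tropical 5D wild-type embryos, one per well from 6 hpf, statically exposed at 28C in the dark until 120 hpf, 0.64% DMSO final. Pigmentation scored present/absent by brightfield microscopy; dead embryos not scored; fitted versus DMSO.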

Test [7] is described as follows: Tanguay_ZF_120hpf_CIRC_legacy: (Legacy) Oregon State University Tanguay Lab 120 Hour Post-fertilization zebrafish Assay for Circulatory Malformation (AID 2283651). Put shortly: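 Using wild-type Tropical 5D zebrafish, we exposed dechorionated embryos from 6 to 120 hpf in embryo medium with 0.64% DMSO. Circulatory defects were scored as present or absent; 5uM trimethyltin chloride served as positive control.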

Test [8] can be described thus: Tanguay_ZF_120hpf_TRUN_legacy: (Legacy) Oregon State University Tanguay Lab 120 Hour Post-fertilization zebrafish Assay for Truncated Body (AID 2283655). Put shortly:
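Binary presence/absence of truncated body is recorded at 120 hpf by brightfield, with non-mortality endpoints skipped after death. Exposure is static from 6 hpf in sealed dark plates at 28C, using dechorionated wild-type zebrafish, 0.64% DMSO.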

Test [9] in a line: Tanguay_ZF_120hpf_NC_legacy: (Legacy) Oregon State University Tanguay Lab 120 Hour Post-fertilization zebrafish Assay for Notochord and Tail Malformation (AID 2283656). In outline:
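Dechorionated 5D zebrafish, 1/well from 6 hpf; static exposure to 120 hpf, 28C, sealed, dark; final DMSO 0.64% v/v. NC scored binary (present/absent); dead embryos not scored. Fit vs DMSO baseline, gain direction.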

Read-out in test [10]: kallikrein-3 (KLK3), KLK3 (gene 354)
In words: LTEA_HepaRG_KLK3: Life Technologies and Expression Analysis (LTEA) Assay for kallikrein-3 (KLK3) using HepaRG (AID 2283652; active = hit-call score of the fitted dose curve at least 0.9, where 1 is the maximum; inactive = score below 0.9). Particulars: mRNA level, 48 h; actives raise or lower the signal. In outline: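 Differentiated human HepaRG cells in serum-free induction medium exposed 48 h in duplicate, eight-point half-log series from 100 uM in 0.5% DMSO. KLK3 mRNA by qRT-PCR, normalised to ACTB, GAPDH, POLR2A; bidirectional fit versus DMSO.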

Read-out in test [11]: solute carrier (SLC22A6), SLC22A6 (gene 9356)
In words: LTEA_HepaRG_SLC22A6: Life Technologies and Expression Analysis (LTEA) Assay for solute carrier (SLC22A6) using HepaRG (AID 2283653; active = hit-call score of the fitted dose curve at least 0.9, where 1 is the maximum; inactive = score below 0.9). Particulars: mRNA level, 48 h; actives raise or lower the signal. Put shortly: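 SLC22A6 transcript was measured by TaqMan qRT-PCR, normalized to three housekeeping genes, after 48 h duplicate exposure of HepaRG cells (100 uM top, half-log steps, 0.5% DMSO); bidirectional fit against vehicle.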

A short description of test [12]: Tanguay_ZF_120hpf_SWIM_legacy: (Legacy) Oregon State University Tanguay Lab 120 Hour Post-fertilization zebrafish Assay for Swim Bladder Malformation (AID 2283654).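 Also: swim bladder malformation in each larva scored yes or no under brightfield.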 In outline: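 Dechorionated wild-type Tropical 5D zebrafish embryos, one per well from 6 hpf, were statically exposed at 28C until 120 hpf in 0.64% DMSO. Swim bladder malformation scored as present/absent by brightfield microscopy; not scored in dead larvae.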

Read-out in test [13]: solute carrier (SLC10A1), SLC10A1 (gene 6554)
Nature of the test: LTEA_HepaRG_SLC10A1: Life Technologies and Expression Analysis (LTEA) Assay for solute carrier (SLC10A1) using HepaRG (AID 2283657; active = hit-call score of the fitted dose curve at least 0.9, where 1 is the maximum; inactive = score below 0.9). Particulars: mRNA level, 48 h; actives raise or lower the signal. Put shortly:
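HepaRG cells (single lot) exposed 48 h in serum-free induction medium, 8-point half-log series from 100 uM top in 0.5% DMSO, duplicate. SLC10A1 mRNA by qRT-PCR normalised to ACTB, GAPDH, POLR2A; bidirectional fit versus DMSO.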

Read-out in test [14]: matrix metalloproteinase-1 (MMP1), MMP1 (gene 4312)
In words: LTEA_HepaRG_MMP1: Life Technologies and Expression Analysis (LTEA) Assay for matrix metalloproteinase-1 (MMP1) using HepaRG (AID 2283658; active = hit-call score of the fitted dose curve at least 0.9, where 1 is the maximum; inactive = score below 0.9). The following applies: mRNA level, 48 h; actives raise or lower the signal. In outline:
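qRT-PCR (TaqMan, Fluidigm arrays) of MMP1 transcript, normalized against three housekeeping genes and fitted in both directions relative to 0.5% DMSO vehicle. Human HepaRG cultures received duplicate 48 h exposures across 8 points, highest 100 uM with half-log steps.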

The nature of test [15]: CCTE_Simmons_CellTiterGLO_HEK293T: Viability Assessment in CCTE's Assays for Thyroperoxidase (TPO) Inhibition, Simmons Lab (AID 2283665). Put shortly:
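Cytotoxicity counter-screen: human HEK293T cells in low-serum (1% FBS) medium receive test chemical, 5 nM to 87.5 uM final, for 24 h; ATP is quantified by luciferase luminescence.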
(In general: ATP-based viability assays read luminescence as a measure of living cells.)

Test [16] can be described thus: Tanguay_ZF_120hpf_TR_legacy: (Legacy) Oregon State University Tanguay Lab 120 Hour Post-fertilization zebrafish Assay for Touch Response (AID 2283667). Put shortly:
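Tropical 5D wild-type zebrafish embryos statically exposed to 120 hpf at 28°C, sealed and dark-covered, 0.64% DMSO final; touch response scored as present/absent by brightfield microscopy at 120 hpf. Trimethyltin chloride 5 uM positive control; dead embryos not scored.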

Read-out in test [17]: Cytochrome P450 (CYP24A1_1), CYP24A1 (gene 1591)
In words: LTEA_HepaRG_CYP24A1_1: Life Technologies and Expression Analysis (LTEA) Assay for Cytochrome P450 (CYP24A1_1) using HepaRG (AID 2283671; active = hit-call score of the fitted dose curve at least 0.9, where 1 is the maximum; inactive = score below 0.9). Particulars: mRNA level, 48 h; actives raise or lower the signal. In outline: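 Differentiated human HepaRG cells in serum-free induction medium, exposed 48 h in duplicate to eight half-log concentrations from 100 uM top, 0.5% DMSO. Transcript measured by TaqMan qRT-PCR, normalised to ACTB, GAPDH, POLR2A; bidirectional fitting versus DMSO.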

Test [18] in a line: Tanguay_ZF_120hpf_SOMI_legacy: (Legacy) Oregon State University Tanguay Lab 120 Hour Post-fertilization zebrafish Assay for Somite Malformation (AID 2283647). In outline: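 Binary somite-defect scoring at 120 hpf, omitted for embryos that died, in wild-type (Tropical 5D) zebrafish with chorion removed by pronase at 4 hpf; static exposure began 6 hpf, single embryos per well, 28C, 0.64% DMSO; fitted positive versus DMSO.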

Test [19] relates to Thyroperoxidase (TPO), gene 54314. Nature of the test: CCTE_Simmons_AUR_rTPO: CCTE's Amplex UltraRed Assay for Thyroperoxidase (TPO) Inhibition, Simmons Lab (AID 2283662).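 Also: potency for loss of signal meaning inhibition of peroxidase activity.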 Put shortly: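 Endpoint is decreased Amplex UltraRed fluorescence after a 30-min, 37C reaction of rat thyroid microsomes with 300 uM H2O2. Eight test concentrations (5 nM–87.5 uM final) in 0.5% DMSO, three biological replicates each.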

Usually AC50 stands for the midpoint of the concentration-response curve, whichever way the signal moves.

Inconclusive results are not listed. Activity calls are given as the source filed them. The calls were made as follows, unless noted: active = hit-call score of the fitted dose curve at least 0.9, where 1 is the maximum; inconclusive = response in the unintended direction; inactive = score below 0.9.

`CC(=O)Oc1ccccc1C(=O)O`: the compound was classed as inactive in [1], in test [2], in test [3], in test [4], in [5] and in [6]. The result in test [7], in test [8] and in test [9] was inactive.
Turning to `CN1CCCC1=O`, the outcome in [1], in test [2], in test [3], in test [4], in test [5] and in test [6] was inactive. Further, the compound was classed as inactive in test [7], in test [10], in test [11], in test [12], in test [8] and in test [9]. For the same compound, the compound was called inactive in test [13], in test [14], in test [15], in test [16] and in test [17].
As for `Cc1ccccc1Cl`, the outcome in test [1], in test [2], in test [3], in [18], in [4] and in test [5] was inactive. The outcome in [6], in test [7], in test [12], in test [8], in test [9] and in test [16] was inactive.
Take `Cc1cc(NC(=O)C(=O)O)cc(C)c1Oc1ccc(O)c2c1CCC2`: the AC50 is 68.9 nM (active) in test [1]; 546 nM (active) in [3]; 499 nM (active) in test [4]; 3.39 nM (active) in test [6]; 5070 nM (active) in test [19]. For the same compound, the compound was called inactive in [2], in [5], in [7], in test [12], in test [8] and in test [9]. The compound was called inactive in [15] and in [16].
Turning to `O=C(O)CCCCC(=O)O`, the compound was classed as inactive in test [1], in test [2], in test [3], in test [18], in [4] and in test [5]. Further, the compound was called inactive in [6], in [7], in [12], in test [8], in test [9] and in [16].
As for `CN1CCN(Cc2cc(-c3ccc4[nH]c(=O)oc4c3)co2)[C@@H](c2ccc(F)cc2)C1`, the AC50 in test [1] was 25700 nM (active); in test [8], 16200 nM (active). The compound was classed as inactive in [2], in test [3], in test [18], in test [4], in [5] and in test [6]. Besides, the compound was called inactive in [7], in [12], in test [9] and in test [16].
With `CCCCc1ccc2c(n1)[C@@H](c1ccc(OC)cc1C[C@H](C)C(=O)O)[C@H](C(=O)O)[C@H]2c1ccc2c(c1)OCO2`, the call in [1], in [2], in test [3], in [4], in [5] and in test [6] was inactive. Besides, the call in test [7], in test [12], in test [8] and in test [9] was inactive.
On to `Cc1cccc(Nc2cc(Cl)nc(SCC(=O)O)n2)c1C`, for which the result in [1], in test [2], in test [3], in [4], in test [5] and in test [6] was inactive. In addition, the outcome in [7], in [12], in test [8], in test [9] and in test [16] was inactive.
Take `O=C(OCCCCCOC(=O)c1ccccc1)c1ccccc1`: the compound was called inactive in [1], in test [2], in test [3], in test [4], in test [5] and in [6]. The compound was classed as inactive in [7], in [12], in test [8], in test [9] and in test [16].
In the case of `Cc1ccc2ncccc2c1`, the result in test [1], in test [2], in test [3], in [4], in test [5] and in test [6] was inactive. For the same compound, the outcome in test [7], in test [12], in test [8], in [9] and in test [16] was inactive.
Consider `Cc1nc(C)nc(N2C[C@@H](C)N(c3ccnc([C@@H](C)O)n3)[C@@H](C)C2)n1`, for which the compound was classed as inactive in test [1], in test [2], in test [3], in [18], in test [4] and in [5]. In addition, the compound was called inactive in test [6], in [7], in test [12], in [8], in test [9] and in test [16].
